Active and inactive are the calls of the source.

The nature of this assay: PSAC antagonists in infected red cells, primary screen, cell-based, P. falciparum Indochina, OD700, 18 h (AID 1157). The conditions noted are these: P. falciparum Indochina infected erythrocytes, osmotic lysis OD700, 18 h; higher = more signal, called active from +8 up or from −8 down.
As to `CCCC[C@@H](O)C1=C(COC)Cn2c(=O)n(-c3ccccc3)c(=O)n2[C@H]1CO`, the z-score is -2.74 (inactive).

For the compound `CCN(CC)c1ccc(N2CC=CC34O[C@@H]5C=CCOC(=O)[C@@H]5[C@H]3C(=O)N(CCCO)[C@@H]4C2=O)cc1` (some centres undefined), the z-score is -1.36 (inactive).

For `COCCOC(=O)N1C(=O)[C@@]2(c3cc(C#CCC(C(=O)OC)C(=O)OC)ccc31)[C@H](c1ccc(OCCO)cc1)N1[C@H](c3ccccc3)[C@H](c3ccccc3)OC(=O)[C@H]1[C@@H]2C(=O)N1CCCCCCC1`, the z-score is 0.901 (inactive).

As for `CCOC(=O)C1=CC[C@@H](c2ccc(F)cc2)N(S(=O)(=O)c2ccc(C)cc2)[C@H]1c1ccc([N+](=O)[O-])cc1`, the z-score was 1.22 (inactive).

As for `COC(=O)c1c(CC[C@@H](CO)NC(=O)N[C@@H](Cc2ccccc2)Cn2cc(-c3cncn3C)nn2)oc(C(C)=O)c1C(=O)OC`, the z-score is -0.277 (inactive).

For `O=C(NCCO)C1=C[C@H](Oc2ccccc2I)[C@@H](O)[C@H](NCc2ccc(F)cc2)C1`, the z-score was 1.11 (inactive).

As for `CCCCN1CC=CC23O[C@@H]4/C=C\CCC(C)OC(=O)C4[C@H]2C(=O)N(C(C)CO)[C@@H]3C1=O` (some centres undefined), the z-score is 0.16 (inactive).

Turning to `CC(C)C[C@@H]1NC(=O)C([C@@H](C)OCc2ccccc2)NC(=O)[C@@]23C(=O)N[C@@H](Cc4ccccc4)C2[C@H](C)[C@@]2(C)O[C@H]2C3/C=C/CC/C=C/CNC1=O` (some centres undefined), the z-score is -1.61 (inactive).

Consider `COCCOC(=O)N1C(=O)[C@@]2(c3cc(C#CCCO)ccc31)[C@H](C(=O)N1CCc3cc(OC)c(OC)cc3C1)[C@H]1C(=O)O[C@H](c3ccccc3)[C@H](c3ccccc3)N1[C@@H]2c1ccccc1OCCO`, for which the z-score was 1.05 (inactive).

The values above are taken from PubChem BioAssay.
